HTT cytoprotect: Huntington cell model cytoprotection by ATP luminescence; AID 1471; 0.14% of 230,000 active; Potency, µM (doses to about 56.4 µM), for inactives: cytoprotection (ATP increase), most hits filed as activators; PC12 HTT-Q103 induced, cytoprotection, ATP luminescence, 40 h; active = well fitted curve in the direction sought with a large enough effect; inconclusive = small, poorly fitted or top-dose-only effect, or another doubt; inactive = no such curve, though single readings can be large; an effect the other way counts as inactive or inconclusive; note: % of control where 0% means no effect; nearly all actives have a fitted effect of over 45% in size
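PC12 cells with ecdysone-inducible HTT exon 1 Q103-GFP, induced with 100 nM tebufenozide and co-treated with library compounds in a dose series (1536-well, 1500 cells/well). Cytoprotection read as ATP content by ATPlite luminescence.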
LMNA splice mod: modulators of lamin A splicing. 0.01% of 200,000 active. HeLa LMNA splicing GFP/RFP minigene ratio, 48 h. AID 1487. Potency, µM (titrated, usually from 46.1 µM), inactives show top-dose ratio change, negative = inhibition, hits mostly inhibitors; active = well fitted inhibition curve with a large enough effect in the signal ratio, with a control signal flat, not every such curve was filed as active; inconclusive = small, poorly fitted or top-dose-only effect, or effect the other way, or a change in a side signal; the % refers to the signal ratio; note: % is set by controls: 0 for no effect and ±100 for the full control effect
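S3 HeLa cells stably expressing lamin A-EGFP splicing minigene plus DsRed2, 600 cells/well, 48 h compound exposure at 37C. Laser-scanning cytometry; analysed as GFP (500-530 nm)/RFP (575-640 nm) total intensity ratio; 0.5% DMSO vehicle.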
HPGD inh: blocks human HPGD enzyme activity | P15428 | Potency, µM, without a hit: at the highest dose activity change, negative = inhibition, usual class: inhibitors | purified HPGD, NADH fluorescence kinetic, PGE2 substrate | 4.3% of 150,000 active | AID 894; note: % is set by controls: 0 for no effect and ±100 for the full control effect
Target sequence (P15428 whole entry, looked up): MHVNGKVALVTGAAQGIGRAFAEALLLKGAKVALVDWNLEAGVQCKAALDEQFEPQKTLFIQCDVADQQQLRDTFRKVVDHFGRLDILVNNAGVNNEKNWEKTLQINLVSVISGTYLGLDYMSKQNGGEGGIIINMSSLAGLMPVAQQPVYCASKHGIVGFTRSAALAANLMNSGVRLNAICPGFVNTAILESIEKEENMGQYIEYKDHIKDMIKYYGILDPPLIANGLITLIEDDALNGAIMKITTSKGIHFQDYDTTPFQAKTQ
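NADH formation kinetics: reaction with 30 uM PGE2 and 1 mM NAD+ (final), 20 nM enzyme, Tris-HCl pH 8 with Tween 20, after 15 min compound preincubation at room temperature. Fluorescence change, last versus first of five reads.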
ALDH1A1 block: blocks purified human ALDH1A1 activity; P00352; Purified ALDH1A1, NADH fluorescence, propionaldehyde substrate; Potency, µM (highest dose often 75.3 µM), inactives show at the top dose activity, negative = inhibition, usual class: inhibitors; 7.3% of 220,000 active; AID 1030;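 note: plate controls were no enzyme wells and a reference inhibitor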
HTT aggregate: reduces HttQ103-GFP aggregates in PC12 cells. PC12 HttQ103-GFP aggregates, Acumen cytometry, 40 h. 1.1% of 220,000 active. AID 1688. Potency, µM (titrated, usually from 46.1 µM), inactives show top-dose activity change, negative = inhibition, most hits filed as inhibitors; active = well fitted curve in the direction sought with a large enough effect; inconclusive = small, poorly fitted or top-dose-only effect, or another doubt; inactive = no such curve, though single readings can be large; an effect the other way counts as inactive or inconclusive; note: % is set by controls: 0 for no effect and ±100 for the full control effect; nearly all actives have a fitted effect of over 60% in size
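Huntingtin Q103 exon 1–GFP aggregates in induced PC12 cells (100 nM tebufenozide) were quantified by cytometry from lysates, with compounds dosed in titration.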
* hit, by the source's call; ? = inconclusive; . = no result shown; [ ] = dose if it differs, or a comment. Hits are enriched below; roughly 8.8% of the tested compounds scored in any of these assays. Unless noted, calls come from the whole dose curve; as a rule, active = well fitted inhibition curve with a large enough effect (not every such curve was filed as active); inconclusive = small, poorly fitted or top-dose-only effect, or another doubt; inactive = no such curve, though single readings can be large or run the other way. Potency is the fitted concentration of half-maximal effect.

SMILES	HTT cytoprotect	LMNA splice mod	HPGD inh	ALDH1A1 block	HTT aggregate
O=C(CN1C(=O)S/C(=C/c2cc(Br)cs2)C1=O)N1CCOCC1	?	-9%	-7%	22µM*	-6%
COc1ccc(N(C)C(=S)Nc2ccc3nc(C)c(C)nc3c2)cc1	-3%[10 µM]	-13%	-10%	10µM*	5%
O=c1[nH]c(-c2ccc(O)cc2)nc2scc(-c3cccs3)c12	-18%[10 µM]	5%[46 µM]	.	?	2%[9.22 µM]
Brc1ccc(-c2nnc(-c3ccccc3)c(N3CCSCC3)n2)cc1	-24%	-3%	-17%	-6%	-27%
CC(=O)NC(=S)NNC(=O)CCc1ccccc1	-35%	.	.	20µM*	35%[9.22 µM]
COc1ccc(/C=C/C(=O)c2cc3c(cc2N)OCO3)cc1	-57%	.	.	1%	-16%
N#Cc1cccc(NC(=O)N2CCCC3(CCN(C(=O)c4cccc(F)c4)CC3)C2)c1	-27%	.	-4%	-11%	.
COC(=O)c1ccc(CNC(=O)c2cc3ccccc3oc2=O)cc1	6%	2%[46 µM]	.	-6%	9%
O=C(CO/N=C/c1ccccc1OC(F)F)NC1CCCCC1	15%[10 µM]	-12%	25µM*	-2%	-1%
Cc1cc(C)c(NC(=O)Cn2c(=O)n(-c3ccc(F)cc3)c(=O)c3c(C)c(C(=O)N(C)C)sc32)c(C)c1	.	11%[46 µM]	.	.	.
COc1ccc2c(c1)O[C@@H](c1cccc(C(F)(F)F)c1)[C@H](OC(=O)N[C@H](C)C1CCCCC1)C2=O	-6%	.	0%	12%	.
CC1=CC2C(C)(C)CC(=O)C[C@]2(C)CC1COc1ccc2c(c1)CC(=O)C=C2 (some centres not stated)	-92%	.	?	?	.
S=c1[nH]nc(-c2n[nH]c3c2CCC3)n1/N=C/C=C/c1ccco1	20%[10 µM]	.	.	7.1µM*	12%[9.22 µM]
C=Cc1ccc(Cn2c(=O)n(CC3CCC(C(=O)NC(C)C)CC3)c(=O)c3sccc32)cc1 (configuration not stated)	.	29%[46 µM]	.	.	.
O=C(CSCc1ccccc1Cl)N1CCN(c2ccc(F)cc2)CC1	.	-9%[46 µM]	.	.	.
CC(C)CC(=O)NNC(=S)Nc1ccc(S(N)(=O)=O)cc1	-55%	.	.	11µM*	-13%[9.22 µM]
CC(C)(C)c1ccc(/C=C/C(=O)N2CCOCC2)cc1	-1%[0.074 µM]	1%	25µM*	?	3%
Cc1ccc(C(=O)NC(=S)Nc2ccc(NC(=O)c3cccs3)cc2)cc1[N+](=O)[O-]	9%[10 µM]	-2%	-13%	13µM*	7%
Cc1cccc2cc(CN(Cc3ccc(F)cc3)C(=O)N(C)C)c3nnnn3c12	-18%	?	-3%	-15%	-13%
CCOc1ccccc1CNS(=O)(=O)c1ccc2[nH]c(=O)sc2c1	-10%	?	-22%	?	13µM*
O=C(Cc1ccccc1)Nc1cccc(N2CCCC2)c1	-20%[0.074 µM]	-13%	?	14µM*	16%
O=C(CSc1nnc(-c2ccccc2)c(-c2ccccc2)n1)Nc1ccccc1Cl	.	-6%[46 µM]	.	.	.
NNC(=O)c1sc2cc(C(F)(F)F)cnc2c1-c1cccs1	-6%[10 µM]	.	.	0.2µM*	-18%[9.22 µM]
O=C(COC(=O)c1cc[n+]([O-])cc1)Nc1ccccc1Sc1ccccc1	-12%[10 µM]	-7%[46 µM]	.	11µM*	18%
COc1ccc(S(=O)(=O)Nc2ccc(Cl)cn2)c(C)c1C	2%[10 µM]	?	-30%	13µM*	6%
SMILES	HTT cytoprotect	LMNA splice mod	HPGD inh	ALDH1A1 block	HTT aggregate
O=C(NCC1CCCC(CNC(=O)N2CCc3ccccc32)C1)N1CCc2ccccc21 (configuration not stated)	-9%	?	-18%	9%	-8%
Cc1nc2[nH]c(=S)[nH]c2cc1Br	10%	?	?	18µM*	15%
O=S1(=O)CC=C(CSC(=S)NC2CCS(=O)(=O)C2)C1 (configuration not stated)	.	-8%[46 µM]	.	19µM*	.
CCOC(=O)C1=C(C)NC2=C(C(=O)c3ccccc32)C1c1ccc([N+](=O)[O-])o1 (configuration not stated)	9%[10 µM]	.	.	?	-8%[9.22 µM]
Cc1nc2ccccc2nc1SCC(=O)c1ccccc1	7%[10 µM]	?	-19%	22µM*	?
CC1(C)CC(=O)c2sc(NC(=O)c3ccc4ncsc4c3)nc2C1	-20%[10 µM]	-7%	?	3.5µM*	-9%
CCOc1cc(/C=C2\C(=O)N(c3cccc(C(F)(F)F)c3)C(=O)c3ccccc32)ccc1O	-5%[10 µM]	-1%	?	?	-6%
O=[N+]([O-])c1cccc(/C=N/n2c(COc3ccccc3)n[nH]c2=S)c1	22%	-2%[0.0737 µM]	4µM*	?	7%
Cc1sc(NC(=S)Nc2ccc(F)cc2)c(C(N)=O)c1C	6%[10 µM]	11%[46 µM]	.	10µM*	-1%[9.22 µM]
CCc1ccc(NC(=O)Cn2c(=O)ccc3cc(S(=O)(=O)N4CCCC4)ccc32)cc1	.	12%[46 µM]	.	.	.
COc1cccc(NC(=S)N2CCn3cccc3C2c2cccnc2)c1 (configuration not stated)	-26%	-19%[46 µM]	.	14µM*	-14%
O=C(N/N=C\C=C\c1ccco1)c1cc(-c2ccc3ccccc3c2)n[nH]1	-15%[10 µM]	?	32µM*	0%	2%
O=C(c1ccc(-n2cccn2)cc1)N1CCc2c([nH]c3ccccc23)C1c1ccccn1 (configuration not stated)	-16%[10 µM]	.	.	-11%	-1%[9.22 µM]
O=C(CN1C(=O)CC(c2ccco2)Sc2ccccc21)Nc1ccc2c(c1)OCCO2 (configuration not stated)	-33%	-3%	-18%	14µM*	-2%
COc1ccc(-n2c(=O)cnc3cnc(OC)nc32)cc1	-70%	-3%	.	22µM*	.
O=C(CSc1nnc2n(C3CCCC3)c(=O)c3ccccc3n12)N1CCCCCC1	-11%	7%	-9%	?	0%
Cc1ccc(OCC(=O)NCC(=O)OCc2cc(=O)n3nc(C(C)C)sc3n2)cc1	.	1%[46 µM]	.	.	.
Nc1ccc(C(=O)N2CCCC2)cc1	38%[1.9 µM]	0%	28µM*	-6%	4%
CC1CCCN(S(=O)(=O)c2ccc(S(=O)(=O)NC(C)c3cccs3)cc2)C1 (configuration not stated)	22%	?	-20%	38µM*	12%
NCCC(O)C(=O)NC1C[C@@H](N)[C@H](O[C@@H]2OC(CN)C(O)C(O)C2O)C(O)[C@H]1O[C@H]1OC(CO)C(O)C(N)C1O (some centres not stated)	-24%	.	-8%	5%	.
Cc1occc1C(=O)N1CCN(c2ccccc2)CC1	.	-1%	-5%	5%	-4%
CCC(=O)C1=C(c2ccc(F)cc2)N(C(=O)CC)n2c(nnc2C2CCCCC2)S1	.	-13%[46 µM]	.	.	.
